High-throughput results from PubChem BioAssay.
Hits are enriched below; roughly 6.5% of the tested compounds scored in any of these assays.
IL1B secr inh = blocks inflammasome-driven IL-1 beta release | THP-1 LPS/ATP IL-1B secretion, AlphaLISA, 16 h; hits give low values | activity change, % at 57.5 µM | 360,000 compounds, 4.7% hits; in the data active means activity change below about -50%; inconclusive means mostly about -30% to -49%
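Secreted IL-1B measured by AlphaLISA bead assay after 16 h compound exposure of THP-1 cells; compounds (final up to 57.5 uM) added 1 h before LPS (250 ng/mL) and ATP (1.25 mM) stimulation; lower signal means less secretion.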
HepG2 tox = HepG2 cytotoxicity, counter-screen for TGF-b inhibitors | AID 588856 | 410,000 compounds, 0.76% hits | Potency, µM (titrated, usually from 46.1 µM), actives largely listed as cytotoxic | HepG2 CAGA-GFP viability, ATP luminescence, 18 h
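HepG2 CAGA-GFP cells (1000/well, DMEM with 1% FBS) received compound, then TGF-beta at 500 pg/mL final, and were incubated 18 hours at 37 degrees C. Viability was read by CellTiter-Glo luminescence. Media-only wells were set as complete cell-killing and DMSO as no toxicity.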
TGFb inhibitor = blocks TGF-b signaling. HepG2 CAGA-GFP TGF-b/SMAD3 reporter, GFP fluorescence, 18 h; TGF-beta stimulated, 500 pg/mL final. Potency, µM (doses to about 46.1 µM), hits mostly inhibitors. AID 588855. 410,000 compounds, 1.2% hits; further: nearly all actives have a fitted effect of over 65% in size
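Using HEPG2 CAGA-GFP reporter cells at 1000 cells/well, we pinned test compounds, stimulated with recombinant TGF-beta (500 pg/mL final) and measured total well GFP after 18 h.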
Giardia kill = kills Giardia lamblia; 340,000 compounds, 0.15% hits; activity change, % at 7.66 µM, hits read low; Giardia lamblia trophozoite viability; AID 540267; in the data active means activity change below about -80%; inconclusive means between about -30% and that limit;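 further: parasites exposed to compound for two days anaerobically before the ATP read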
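Trophozoites 100 cells/well + cpd; 48 hrs, 37 deg C, anaerobic. ATPLite 1-Step added, 15-30 min RT, luminescence read (ATP-based viability).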
HT1080NT lethal = kills 2HG-producing HT-1080-NT fibrosarcoma cells. HT-1080-NT fibrosarcoma viability, CellTiter-Glo ATP luminescence, 48 h. Potency, µM (top dose mostly 46.1 µM), hits mostly cytotoxic. 360,000 compounds, 1.6% hits. AID 686970;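 further: NT is the 2HG producing partner of a matched IDH1 knockdown line; nearly all actives have a fitted effect of over 55% in size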
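A 48-hour cytotoxicity screen used HT-1080-NT cells plated 2 hours before compound delivery. ATP-based CellTiter-Glo luminescence measured viability, normalized to DMSO and no-cell controls.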
HT1080 IDH1KD tx = HT-1080 IDH1 knockdown cell toxicity (counter line); 360,000 compounds, 2% hits; HT-1080 IDH1 knockdown viability, ATP luminescence, 48 h; Potency, µM (highest dose often 46.1 µM), usual class: cytotoxic
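After a 2 h attachment period, IDH1KD HT-1080 cells took pin-transferred compound for 48 h at 37 °C; ATP-based luminescence after 10 min room-temperature reagent incubation reported viability.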
Of the large screens only hits and unclear results are named; the others gave an inactive call; ! = not confirmed by another sample. Unless noted, the call rests on the fitted dose curve; in most records, active means well fitted curve in the direction sought with a large enough effect; inconclusive means small, poorly fitted or top-dose-only effect, or another doubt; inactive means no such curve, though single readings can be large; an effect the other way counts as inactive or inconclusive.

CS(=O)(=O)c1nc(S(=O)(=O)c2ccc(Cl)cc2)c(N2CCOCC2)s1	IL1B secr inh -76.3
CC(C(=O)Nc1ccccc1-c1ccccc1)N1CCN(Cc2ccccc2)CC1 (configuration not stated)	IL1B secr inh -54, TGFb inhibitor inconclusive
CSc1cccc(NC(=O)CSc2ncccc2C(=O)Oc2cccc([N+](=O)[O-])c2)c1	none
O=C(NCCN1CCCCCC1)c1ccc(CS(=O)(=O)c2ccc(Br)cc2)o1	Giardia kill inconclusive
O=c1ccc(-c2nc3cc(Cl)ccc3n2Cc2ccccc2)c[nH]1	HT1080 IDH1KD tx inconclusive
COc1ccc(C(=O)CSC#N)cc1OC	IL1B secr inh inconclusive, TGFb inhibitor inconclusive, HT1080NT lethal inconclusive, HT1080 IDH1KD tx 21µM
COCCCNC(=O)c1ccc(C)c(-n2c(C)nc3cccnc32)c1	TGFb inhibitor inconclusive (no result: IL1B secr inh, Giardia kill, HT1080NT lethal, HT1080 IDH1KD tx)
CC(=O)c1cc2c(cc1NS(=O)(=O)c1ccc(C)cc1)OCCO2	Giardia kill inconclusive, HT1080NT lethal inconclusive, HT1080 IDH1KD tx 16µM
Cc1nc2c(-c3ccc(F)cc3)cnn2c(N)c1-c1ccccc1	IL1B secr inh -73, TGFb inhibitor inconclusive, Giardia kill inconclusive, HT1080NT lethal inconclusive, HT1080 IDH1KD tx inconclusive
CCCCCC(=O)Nc1ccc(-c2csc(N)n2)cc1	IL1B secr inh -76, TGFb inhibitor inconclusive, HT1080NT lethal inconclusive, HT1080 IDH1KD tx inconclusive
CC1(C)S[C@@H]2[C@H](NC(=O)[C@H](N)c3ccccc3)C(=O)N2[C@H]1C(=O)OC1OC(=O)c2ccccc21 (some centres not stated)	IL1B secr inh -56.4
CCS(=O)(=O)Nc1ccc(C(=O)c2ccccc2)cc1	IL1B secr inh -52
CCCN(CC)c1ncnc2[nH]ncc12	none
O=C1C(=Cc2ccccc2[N+](=O)[O-])Cc2ccccc21	IL1B secr inh -103, HepG2 tox 18µM, TGFb inhibitor 13µM, HT1080NT lethal inconclusive, HT1080 IDH1KD tx inconclusive (no result: Giardia kill)
OCC1(CCOc2ccccc2)CCN(Cc2ccccc2C(F)(F)F)CC1	IL1B secr inh -55, TGFb inhibitor inconclusive, HT1080NT lethal inconclusive
CCC[C@H](CN[C@@H](CNC)[C@H](C)O)NCCc1ccc(OC)cc1	none
Cc1ccc2[nH]cc(CCNC(=O)c3ccc4c(c3)OCO4)c2c1	IL1B secr inh -53
CCN(CC)CCNCC(O)(c1ccc(Cl)cc1)c1ccc(Cl)cc1	IL1B secr inh -87, TGFb inhibitor inconclusive, HT1080NT lethal 21µM, HT1080 IDH1KD tx 21µM
C[N+]1(CC(=O)c2ccc(F)cc2)CCc2ccccc2C1 (configuration not stated)	none (no result: IL1B secr inh, Giardia kill, HT1080NT lethal, HT1080 IDH1KD tx)
COCCCNC(=S)NNC(=S)Nc1cccc(Cl)c1	none
O=C(Nc1cccnc1)c1ccc(COc2ccccc2Cl)o1	HT1080NT lethal inconclusive, HT1080 IDH1KD tx 21µM
O=C(CNc1ccc(C(F)(F)F)cc1)Nc1cccc(S(=O)(=O)N2CCCC2)c1	none
COc1ccc(S(=O)(=O)N2CCN(C(=O)CSC(=S)N3CCCC3)CC2)cc1	HepG2 tox 16µM, TGFb inhibitor inconclusive
Cc1cc(C(=O)N/N=C/c2ccc([N+](=O)[O-])s2)c2ccccc2n1	IL1B secr inh -79, TGFb inhibitor 10µM, Giardia kill -95, HT1080NT lethal inconclusive, HT1080 IDH1KD tx inconclusive
Cn1cc(C(=O)N/N=C/C2=C(N3CCOCC3)C(=C/c3ccc([N+](=O)[O-])cc3)/CC2)ccc1=O	none
Cc1ccc(NS(=O)(=O)c2ccc3c(c2)n(C)c(=O)n3C)cc1	none
COc1ccc(-c2c(-c3cc(OC)c(OC)c(OC)c3)noc2C)cn1	TGFb inhibitor inconclusive, HT1080NT lethal inconclusive, HT1080 IDH1KD tx 1.5µM
C#CCOCCOCCOCCNc1nc(N2CCN(C(=O)[C@H]([C@@H](C)CC)n3cc(CCCN=C(N)N)nn3)CC2)nc(N2CCN(C(=O)[C@H](CCCCN)n3cc(CCC(=O)O)nn3)CC2)n1	none
O=C(Nc1cccnc1)c1ccccc1NS(=O)(=O)c1ccc(F)cc1	none
Cc1ccc(SCc2[nH]nc3c2C(c2ccc(C)o2)C(C#N)=C(N)O3)cc1 (configuration not stated)	TGFb inhibitor inconclusive, HT1080 IDH1KD tx inconclusive
CNCc1c(C)nn(-c2ccccc2)c1C	TGFb inhibitor inconclusive
O=C1CCNCCN1[C@H](CO)c1ccccc1	none
